Experimental findings from PubChem BioAssay AID651932 (Southern Research Specialized Biocontainment Screening …, 2012) are described below.

Activity calls are given as the source filed them. How the calls were made is not given here.

The inhibition is the relative decrease from the control value, in per cent.

A short description of this experiment: anti-respiratory syncytial virus activity – HEp-2 cells, set 2, counter-screen for VEEV inhibitor project (AID 651932). The conditions noted are these: RSV cytopathic effect inhibition; series mostly up to 25 µM; inhibition: at the top concentration. On the technique in general: The purpose of a counterscreen is to sort out artefacts and off-target activity.
As for `CCN1CCN(Cc2nc3ccc([N+](=O)[O-])cc3c(=O)n2-c2ccccc2F)CC1`, the “inhibition” value is 11.3% (inactive).

On to `CCN1CCN(C)CC1=Nc1ccc([N+](=O)[O-])cc1C(=O)Nc1ccccc1`, for which the “inhibition” value was 12.7% (inactive).

Turning to `COc1ccc(NC(=O)c2cc([N+](=O)[O-])ccc2N=C2CN(C)CCN2C)cc1`, the “inhibition” value is 3.17% (inactive). Turning to `CN1CCN(C)C(=Nc2ccc([N+](=O)[O-])cc2C(=O)Nc2ccccc2)C1`, the “inhibition” value is 8.1% (inactive).
